For 6 compounds, outcome and AC50 results are on record in PubChem BioAssay (EPA / NIEHS).

A word on the AC50: it is the midpoint of the concentration-response curve, whichever way the signal moves.

Calls of active or inactive are those of the source. How the source made its calls: active means hit-call score of the fitted dose curve at least 0.9, where 1 is the maximum; inactive means score below 0.9.

What all share (conditions): mRNA level, 48 h; actives raise or lower the signal
Read-out in test [1]: Bcl-2 (BAX) gene, BAX (gene 581)
Kind of test: LTEA_HepaRG_BAX: Life Technologies and Expression Analysis (LTEA) Assay for Bcl-2 (BAX) gene using HepaRG (AID 2283470). The procedure, abridged:
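Gene expression measured by Fluidigm qRT-PCR with three housekeeping genes for normalisation. HepaRG cells, plated 48 h beforehand, treated 48 h at up to 100 uM (8-point, half-log) in 0.5% DMSO. Bidirectional fitting versus DMSO.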

Read-out in test [2]: adenosine kinase (ADK) gene, ADK (gene 132)
The test can be described thus: LTEA_HepaRG_ADK: Life Technologies and Expression Analysis (LTEA) Assay for adenosine kinase (ADK) gene using HepaRG (AID 2283471). In short, it runs like this:
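Read-out is ADK transcript level measured by qRT-PCR and normalised to three housekeeping genes. Cells are human HepaRG, dosed for 48 h at up to 100 uM in 0.5% DMSO. Gain or loss of signal is fitted against DMSO controls.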

Read-out in test [3]: Alpha-fetoprotein (AFP) gene, AFP (gene 174)
Kind of test: LTEA_HepaRG_AFP: Life Technologies and Expression Analysis (LTEA) Assay for Alpha-fetoprotein (AFP) gene using HepaRG (AID 2283472). In short, it runs like this: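 AFP transcript measured by TaqMan qRT-PCR with three housekeeping genes for normalization, after 48 h chemical treatment of HepaRG cells (top 100 uM, half-log steps, 0.5% DMSO). Gain or loss fitted against vehicle.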

Read-out in another test: BCL2L11 (gene 10018)
Kind of test: LTEA_HepaRG_BCL2L11: Life Technologies and Expression Analysis (LTEA) Assay for Bcl-2 (BCL2L11) gene using HepaRG (AID 2283473). In short, it runs like this: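 Human hepatic HepaRG cultures are treated 48 h with test chemicals (maximum 100 uM, 0.5% DMSO vehicle). Expression of BCL2L11 is measured by qRT-PCR against ACTB, GAPDH and POLR2A, with activity in either direction scored relative to vehicle.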

Read-out in test [4]: Apolipoprotein A-V (APOA5) gene, APOA5 (gene 116519)
Kind of test: LTEA_HepaRG_APOA5: Life Technologies and Expression Analysis (LTEA) Assay for Apolipoprotein A-V (APOA5) gene using HepaRG (AID 2283474). In short, it runs like this:
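Concentration-response of APOA5 expression in HepaRG: eight half-log doses to 100 uM, 48 h, qRT-PCR normalized to ACTB/GAPDH/POLR2A, bidirectional fitting with 0.5% DMSO as baseline.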

Read-out in test [5]: Apoptosis regulator Bcl-2 (Homo sapiens) (UniProt P10415)
Kind of test: LTEA_HepaRG_BCL2: Life Technologies and Expression Analysis (LTEA) Assay for Bcl-2 gene using HepaRG (AID 2283475). The procedure, abridged:
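qRT-PCR of BCL2 transcript, normalized to three housekeeping genes (ACTB, GAPDH, POLR2A), after 48 h chemical exposure of HepaRG cells; concentrations top 100 uM with half-log dilutions, 0.5% DMSO vehicle, duplicates; changes up or down fitted relative to vehicle.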

Read-out in test [6]: Bcl-2 (BID) gene, BID (gene 637)
Kind of test: LTEA_HepaRG_BID: Life Technologies and Expression Analysis (LTEA) Assay for Bcl-2 (BID) gene using HepaRG (AID 2283476). In short, it runs like this: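 Duplicate 48 h treatments of HepaRG cells in serum-free induction medium spanned 100 uM downward in half-log steps, 0.5% DMSO. Transcript change quantified by qRT-PCR against three housekeeping genes, fitted up or down versus DMSO.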

Read-out in a further test: Caspase-3 (Homo sapiens) (UniProt P42574)
The test can be described thus: LTEA_HepaRG_CASP3: Life Technologies and Expression Analysis (LTEA) Assay for cysteine-aspartic acid protease (CASP3) using HepaRG (AID 2283477). The procedure, abridged: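 Transcript-level assay: CASP3 mRNA in human HepaRG after 48 h treatment, eight half-log concentrations from 100 uM in 0.5% DMSO, quantified by qRT-PCR.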

Read-out in test [7]: Cytochrome P450 (CYP24A1), CYP24A1 (gene 1591)
Kind of test: LTEA_HepaRG_CYP24A1: Life Technologies and Expression Analysis (LTEA) Assay for Cytochrome P450 (CYP24A1) using HepaRG (AID 2283478). The procedure, abridged: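 Gene expression of CYP24A1 by TaqMan qRT-PCR in HepaRG after 48 h treatment, highest concentration 100 uM; activity fitted in both directions relative to DMSO vehicle.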

Read-out in test [8]: Cytochrome P450 (CYP1A2), CYP1A2 (gene 1544)
Kind of test: LTEA_HepaRG_CYP1A2: Life Technologies and Expression Analysis (LTEA) Assay for Cytochrome P450 (CYP1A2) using HepaRG (AID 2283479). In short, it runs like this: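 In duplicate wells, HepaRG cultures maintained in 0.5% DMSO were treated 48 h across an 8-point, half-log series topping at 100 uM; phenobarbital (1 mM) served as induction control. Expression was read by qRT-PCR.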

Read-out in test [9]: cysteine-aspartic acid protease (CASP8), CASP8 (gene 841)
Kind of test: LTEA_HepaRG_CASP8: Life Technologies and Expression Analysis (LTEA) Assay for cysteine-aspartic acid protease (CASP8) using HepaRG (AID 2283480). In short, it runs like this:
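Concentration-response in duplicate up to 100 uM (half-log steps, 0.5% DMSO) on differentiated HepaRG cultures for 48 h. Expression change of CASP8 mRNA is determined by TaqMan qRT-PCR with housekeeping-gene normalization.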

Read-out in test [10]: Cytochrome P450 (CYP2B6), CYP2B6 (gene 1555)
The test can be described thus: LTEA_HepaRG_CYP2B6: Life Technologies and Expression Analysis (LTEA) Assay for Cytochrome P450 (CYP2B6) using HepaRG (AID 2283481). In short, it runs like this:
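Human HepaRG, 48 h dosing, 0.5% DMSO vehicle, top dose 100 uM. CYP2B6 transcript by qRT-PCR, housekeeping-normalized, bidirectional curve fit.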

Read-out in test [11]: Cytochrome P450 2C19 (Homo sapiens) (UniProt P33261)
Kind of test: LTEA_HepaRG_CYP2C19: Life Technologies and Expression Analysis (LTEA) Assay for CYP2C19 using HepaRG (AID 2283482). In short, it runs like this:
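Endpoint: CYP2C19 mRNA change, bidirectional fit vs 0.5% DMSO. Cells: HepaRG, 48 h exposure, eight-point series topping at 100 uM. Quantitation: qRT-PCR normalized to ACTB, GAPDH, POLR2A.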

Read-out in another test: CYP2C8 (gene 1558)
The test can be described thus: LTEA_HepaRG_CYP2C8: Life Technologies and Expression Analysis (LTEA) Assay for CYP2C8 using HepaRG (AID 2283483). The procedure, abridged:
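This is a transcriptional endpoint in HepaRG cultures: 48 h exposure, highest concentration 100 uM. CYP2C8 mRNA is quantified by TaqMan qRT-PCR.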

Read-out in a further test: CYP2C9 (gene 1559)
The test can be described thus: LTEA_HepaRG_CYP2C9: Life Technologies and Expression Analysis (LTEA) Assay for CYP2C9 using HepaRG (AID 2283484). The procedure, abridged: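 Eight-point concentration-response (highest 100 uM, half-log dilutions) in HepaRG cells for 48 h; CYP2C9 expression by qRT-PCR normalized to ACTB, GAPDH, POLR2A. Bidirectional fit, DMSO baseline.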

Read-out in a further test: CYP2E1 (gene 1571)
The test can be described thus: LTEA_HepaRG_CYP2E1: Life Technologies and Expression Analysis (LTEA) Assay for CYP2E1 using HepaRG (AID 2283485). The procedure, abridged:
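CYP2E1 transcript measured by Fluidigm qRT-PCR against three housekeeping genes in human HepaRG cells treated 48 h (top 100 uM, half-log steps, 0.5% DMSO vehicle). Gain or loss fitted relative to DMSO baseline.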

Read-out in test [12]: Cytochrome P450 3A4 (Homo sapiens) (UniProt P08684)
The test can be described thus: LTEA_HepaRG_CYP3A4: Life Technologies and Expression Analysis (LTEA) Assay for CYP3A4 using HepaRG (AID 2283487). The procedure, abridged:
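HepaRG, 48 h exposure, 8-pt CRC from 100 uM (half-log), 0.5% DMSO, duplicates; serum-free induction medium. Readout: CYP3A4 mRNA, qRT-PCR, ACTB/GAPDH/POLR2A normalization. Bidirectional fit vs DMSO.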

Read-out in test [13]: DNA damage-inducible transcript 3 (DDIT3), DDIT3 (gene 1649)
Kind of test: LTEA_HepaRG_DDIT3: Life Technologies and Expression Analysis (LTEA) Assay for DNA damage-inducible transcript 3 (DDIT3) using HepaRG (AID 2283488). The procedure, abridged: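 DDIT3 transcript was quantified by qRT-PCR with ACTB/GAPDH/POLR2A normalization after 48 h chemical treatment of differentiated HepaRG cells in 0.5% DMSO. Dosing was eight-point, half-log, top 100 uM, duplicate wells. Curves fitted bidirectionally versus DMSO.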

Read-out in test [14]: Pro-epidermal growth factor (Homo sapiens) (UniProt P01133)
The test can be described thus: LTEA_HepaRG_EGF: Life Technologies and Expression Analysis (LTEA) Assay for Epidermal growth factor (EGF) using HepaRG (AID 2283489). In short, it runs like this:
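Concentration-response mRNA assay: HepaRG cells dosed 48 h (max 100 uM, 0.5% DMSO), EGF measured by qRT-PCR and normalized to ACTB/GAPDH/POLR2A.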

Read-out in the next test: CYP4A11 (gene 1579)
Kind of test: LTEA_HepaRG_CYP4A11: Life Technologies and Expression Analysis (LTEA) Assay for CYP4A11 using HepaRG (AID 2283486). In short, it runs like this: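 Human hepatic HepaRG cultures receive duplicate 48 h exposures across a concentration-response series topping at 100 uM. Expression changes in CYP4A11 are measured by qRT-PCR relative to DMSO controls.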

Chain of Apoptosis regulator Bcl-2 (Homo sapiens) (P10415 whole entry, looked up): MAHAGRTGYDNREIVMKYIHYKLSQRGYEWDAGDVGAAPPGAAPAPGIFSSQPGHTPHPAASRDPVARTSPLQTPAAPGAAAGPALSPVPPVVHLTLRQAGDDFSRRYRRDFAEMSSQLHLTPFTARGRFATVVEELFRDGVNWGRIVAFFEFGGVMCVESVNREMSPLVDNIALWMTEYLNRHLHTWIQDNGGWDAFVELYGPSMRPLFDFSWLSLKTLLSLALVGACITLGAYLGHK
Chain of Cytochrome P450 3A4 (Homo sapiens) (P08684 whole entry, looked up): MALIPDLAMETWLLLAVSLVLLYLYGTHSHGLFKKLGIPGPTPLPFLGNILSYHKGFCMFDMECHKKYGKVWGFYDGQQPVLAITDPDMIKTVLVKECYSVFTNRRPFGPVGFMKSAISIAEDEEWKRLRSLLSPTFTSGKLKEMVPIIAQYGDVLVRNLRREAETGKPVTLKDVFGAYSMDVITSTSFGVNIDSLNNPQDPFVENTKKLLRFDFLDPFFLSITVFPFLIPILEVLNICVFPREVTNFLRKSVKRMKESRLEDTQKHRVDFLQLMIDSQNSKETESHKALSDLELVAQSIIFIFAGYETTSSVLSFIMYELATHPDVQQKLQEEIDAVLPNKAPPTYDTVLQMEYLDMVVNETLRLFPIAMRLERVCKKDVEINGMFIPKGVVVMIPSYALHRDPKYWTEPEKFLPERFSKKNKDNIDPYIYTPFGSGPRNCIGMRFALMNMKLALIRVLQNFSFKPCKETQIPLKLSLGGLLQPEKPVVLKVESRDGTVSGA
Chain of Cytochrome P450 2C19 (Homo sapiens) (P33261 whole entry, looked up): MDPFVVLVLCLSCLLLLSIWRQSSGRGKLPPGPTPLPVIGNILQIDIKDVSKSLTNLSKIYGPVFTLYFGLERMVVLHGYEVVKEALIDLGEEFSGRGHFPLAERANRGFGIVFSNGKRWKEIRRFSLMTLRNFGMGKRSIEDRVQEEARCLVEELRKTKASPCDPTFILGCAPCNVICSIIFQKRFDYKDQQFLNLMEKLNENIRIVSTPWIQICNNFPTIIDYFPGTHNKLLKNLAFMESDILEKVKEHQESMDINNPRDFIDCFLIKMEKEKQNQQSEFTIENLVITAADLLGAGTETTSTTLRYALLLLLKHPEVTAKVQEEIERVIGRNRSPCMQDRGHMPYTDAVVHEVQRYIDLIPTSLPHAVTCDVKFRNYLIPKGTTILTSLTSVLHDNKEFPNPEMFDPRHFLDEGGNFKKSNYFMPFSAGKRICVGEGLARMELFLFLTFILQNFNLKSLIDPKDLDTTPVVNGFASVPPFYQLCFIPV
Chain of Caspase-3 (Homo sapiens) (P42574 whole entry, looked up): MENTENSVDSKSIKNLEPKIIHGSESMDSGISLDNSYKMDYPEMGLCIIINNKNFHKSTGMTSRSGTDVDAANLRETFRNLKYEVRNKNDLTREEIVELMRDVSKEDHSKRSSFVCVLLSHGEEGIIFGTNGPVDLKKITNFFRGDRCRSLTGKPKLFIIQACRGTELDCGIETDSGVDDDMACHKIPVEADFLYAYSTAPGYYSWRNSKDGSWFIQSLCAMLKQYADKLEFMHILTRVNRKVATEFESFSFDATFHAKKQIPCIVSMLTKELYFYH

As for `C=CCOC(=O)C(C)(C)OC(=O)c1cc(-n2c(=O)cc(C(F)(F)F)n(C)c2=O)ccc1Cl`, the outcome (in test [1]; in test [2]; in [3]; with BCL2L11 (gene 10018); in test [4]; in [5]) was inactive. The call (in test [6]; with Caspase-3 (Homo sapiens); in [7]; in [8]; in [9]; in [11]) was inactive. For the same compound, the result (with CYP2C8 (gene 1558); with CYP2C9 (gene 1559); in the test with CYP2E1 (gene 1571); in [13]; in test [14]) was inactive. Moreover, the values for the half-maximal activity concentration (AC50) in test [10] and in [12] were 6.65 µM (active) and 16.6 µM (active), respectively.

As to `CC(C)C1(C)N=C(c2ncccc2C(=O)O)NC1=O` (configuration not stated), the outcome (in test [1]; in [2]; in test [3]; with BCL2L11 (gene 10018); in test [4]; in test [5]) was inactive. For the same compound, the compound was classed as inactive (in test [6]; with Caspase-3 (Homo sapiens); in test [7]; in test [8]; in test [9]; in test [10]). The compound was classed as inactive (in test [11]; in the test with CYP2C9 (gene 1559); with CYP2E1 (gene 1571); in test [12]; in [13]; in test [14]).

`Cc1cnc(C2=NC(C)(C(C)C)C(=O)N2)c(C(=O)O)c1` (configuration not stated): the call (in test [1]; in test [2]; in test [3]; in the test with BCL2L11 (gene 10018); in test [4]; in test [5]) was inactive. In addition, the call (in [6]; with Caspase-3 (Homo sapiens); in test [7]; in test [9]; in test [10]; in test [11]) was inactive. The compound was classed as inactive (in the test with CYP2C8 (gene 1558); with CYP2C9 (gene 1559); in the test with CYP2E1 (gene 1571); with CYP4A11 (gene 1579); in test [12]; in [13]). Also, the call in [14] was inactive.

Take `CN=C=S`: the compound was classed as inactive (in [1]; in test [2]; in test [3]; in the test with BCL2L11 (gene 10018); in [4]; in [5]). Also, the result (in test [6]; with Caspase-3 (Homo sapiens); in [7]; in test [8]; in [9]; in test [10]) was inactive. The compound was classed as inactive (in test [11]; in the test with CYP2C8 (gene 1558); in the test with CYP2C9 (gene 1559); with CYP2E1 (gene 1571); with CYP4A11 (gene 1579); in test [12]). For the same compound, the result in [13] and in [14] was inactive.

For the compound `Nc1c(Cl)c(F)nc(OCC(=O)O)c1Cl`, the outcome (in test [1]; in test [2]; in test [3]; in the test with BCL2L11 (gene 10018); in test [4]; in [5]) was inactive. Further, the compound was classed as inactive (in test [6]; in the test with Caspase-3 (Homo sapiens); in test [7]; in test [8]; in test [9]; in test [10]). The result (in [11]; in the test with CYP2C9 (gene 1559); in the test with CYP2E1 (gene 1571); with CYP4A11 (gene 1579); in [12]; in test [13]) was inactive. In addition, the outcome in test [14] was inactive.

As for `COCC(C)N(C(=O)CCl)c1c(C)csc1C` (configuration not stated), the outcome (in test [1]; in test [2]; in test [3]; with BCL2L11 (gene 10018); in test [4]; in test [5]) was inactive. Moreover, the call (in test [6]; with Caspase-3 (Homo sapiens); in test [7]; in test [8]; in test [9]; in [11]) was inactive. For the same compound, the compound was classed as inactive (with CYP2C9 (gene 1559); in [13]). The AC50 is 2.05 µM (active) in test [10], 64.6 µM (active) with CYP2E1 (gene 1571) and 50 µM (active) in test [14].
